Screen size: about 410,000 compounds; about 3,100 (0.76%) were called active. Entries that show only a call come without a potency. The call rests on the fitted dose curve; in most records, active means well fitted cell-killing curve with a large enough effect; inactive means no such curve, though single readings can be large or run the other way. The full list was thinned out, with actives kept by preference.
Potency means the concentration at half of the fitted maximal effect.

The assay can be described thus: qHTS for Inhibitors of TGF-b: Cytotox Counterscreen. The following applies: HepG2 CAGA-GFP viability, ATP luminescence, 18 h; series mostly up to 46.1 µM. Summed up:
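CellTiter-Glo luminescence gave cytotoxicity after 18 hours at 37 degrees C. The cells were HepG2 CAGA-GFP in 1% FBS DMEM, stimulated with 500 pg/mL TGF-beta after compound addition. %Activity was normalised to no-cell wells (complete cell-killing) and DMSO (no toxicity), and curves were fitted and classified.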
In general terms: Quantitative high-throughput screening tests each substance at several concentrations.
For the compound `O=S(=O)(N1CCOCC1)N1CCN(c2ccccc2F)CC1`, the Potency result is “inactive”.
Turning to `CCOC(=O)c1c(NC(=O)C2CCN(S(=O)(=O)c3ccc(Cl)cc3)CC2)sc2c1CCCC2`, the Potency result is “inactive”.
With `O=C(CSc1cccc2cccnc12)N/N=C/c1cccnc1`, the Potency was 7.08 µM (active).
In the case of `CC(C)Cn1c(=O)c2ccccc2n2c(-c3cccc(Cl)c3)nnc12` it was “inactive”; in that of `CCC(C)Nc1oc(-c2ccc(COc3ccc(Cl)cc3)o2)nc1C#N` (stereo not drawn), “inactive”; in that of `CC(C)S(=O)(=O)c1oc(-c2ccc(F)cc2)nc1S(=O)(=O)c1ccc(F)cc1`, 2 µM (active).
In the case of `Fc1ccc(-c2csc(-c3ccc(C4SCCS4)cc3)n2)cc1F` it was “inactive”.
In the case of `COc1ccc(/C=C/C(=O)c2cc(Br)ccc(=O)c2O)cc1` it was “inactive”; in that of `Cc1ccsc1/C=N/NC(=O)Cc1cc(=O)[nH][nH]1`, “inactive”.
For the compound `O=C1COc2ccc(-c3csc(-c4ccc(Cl)cc4)n3)cc2N1`, the Potency entry was “inactive”.
Regarding `CC(C)OCCCn1c(SCC(=O)c2ccccc2)nc2c(sc3ccccc32)c1=O`, the Potency entry is “inactive”.
For `CCOC(=O)C1CCC(CN(Cc2ccc(OC)cc2)S(=O)(=O)c2ccc(F)c(C(=O)Nc3cc(C)ccc3C)c2)CC1` (stereo not drawn), the Potency result was “inactive”.
In the case of `Cc1cccc(-n2c(SCC(N)=O)nc3c(oc4ccccc43)c2=O)c1` it was “inactive”; in that of `Oc1ccccc1C1=NN(c2ccccc2)C(c2ccccc2)C1` (stereo not drawn), 10 µM (active); in that of `O=C(Cn1ncn2nc(-c3cccs3)cc2c1=O)NCc1cccc(Br)c1`, “inactive”.
Turning to `COc1ccc(CC(N)c2csc(NC(=O)NC(c3ccccc3)c3ccccc3)n2)cc1` (stereo not drawn), the Potency is 12.6 µM (active).
Regarding `CCOc1ccccc1C(=O)NC1(C(F)(F)F)NC(=O)N(CCc2ccc(OC)c(OC)c2)C1=O` (stereo not drawn), the Potency result is “inactive”.
Regarding `CCc1ccc(NS(=O)(=O)c2ccc3[nH]cc(C(=O)NCCc4cccc(C)c4)c(=O)c3c2)cc1`, the Potency result was “inactive”.
In the case of `Cc1cccc(N2CCN(C(=O)c3cc4c(=O)oc5ccccc5c4s3)CC2C)c1` (stereo not drawn) it was “inactive”; in that of `O=C(/C=C/c1cn(CC(O)CN2CCc3ccccc32)c2ccccc12)c1ccc(Br)cc1` (stereo not drawn), “inactive”; in that of `CCOc1cc(C2c3c(-c4ccc(Br)cc4)n[nH]c3C(=O)N2c2ccc(Cl)cc2)ccc1O` (stereo not drawn), 10 µM (active).
On to `N#Cc1ccc[n+](CC(=O)c2ccc(O)c(O)c2)c1`, for which the Potency result is “inactive”.
With `S=c1[nH]c(=S)c2n[nH]nc2[nH]1`, the Potency entry was “inactive”.
In the case of `Oc1ccc(Cl)cc1C1C=C(c2ccc3c(c2)OCO3)NC(c2ccc(F)c(Br)c2)N1` (stereo not drawn) it was “inactive”; in that of `CCn1c(CC(=O)Nc2ccc(C)cc2)nnc1SCC(=O)Nc1nc(C)cs1`, “inactive”; in that of `S=C(NCCCc1cnc[nH]1)NCCCN(Cc1ccc(Cl)c(Cl)c1)c1ccc(Br)cn1`, 10 µM (active).
For the compound `CCCn1c(NCc2ccccc2F)nc2ccccc21`, the Potency entry is “inactive”.
In the case of `CC(C)(C)c1ccc(C(=O)NCC(c2ccco2)S(=O)(=O)c2ccc(F)cc2)cc1` (stereo not drawn) it was “inactive”.
`CN(N=O)c1ccc(C=C2c3ccccc3-c3ccccc32)cc1`: the Potency result was “inactive”.
In the case of `Cc1cccc(CCNC(=O)c2ccc3c(c2)nc2n3CCC(C)C2)c1` (stereo not drawn) it was “inactive”; in that of `Cc1nn(Cc2ccc(F)cc2)c(C)c1NC(=O)c1cc(CC(C)C)on1`, “inactive”.
Turning to `Cc1ccc(Cl)cc1NC(=O)/C(C#N)=C\c1cn(Cc2ccc(F)cc2)c2ccccc12`, the Potency result was “inactive”.
For the compound `O=C(NC(c1ccc(-c2ccccc2)cc1)c1cnccn1)C1CCN(CCOc2ccc(Cl)cc2Cl)CC1` (stereo not drawn), the Potency result was “inactive”.
In the case of `CCCCC(=O)N(C)c1c(CC)nc2c(OCc3ccc(S(C)(=O)=O)cc3)cccn12` it was “inactive”; in that of `COCCn1c(SCC(=O)Nc2nc(C)cs2)nnc1C(C)C`, 11.2 µM (active).
In the case of `Cc1cc(F)ccc1NS(=O)(=O)c1ccc(-n2cccn2)cc1` it was “inactive”.
Take `COc1ccc(-c2c(C#Cc3ccccc3)c3ccccc3n2C)cc1`: the Potency result is “inactive”.
In the case of `Cn1cc(C(=O)c2ccc(Cl)cc2Cl)cc1C(=O)NN` it was “inactive”; in that of `N#CCC(=O)N/N=C/c1cn(Cc2ccc3ccccc3c2)c2ccccc12`, 3.55 µM (active); in that of `NC(=O)COc1ccc(/C=N/NC(=O)C2CCCN2S(=O)(=O)c2ccc(Cl)cc2)cc1` (stereo not drawn), “inactive”.
For `Cc1cccc(CSc2nc3ccncc3n2Cc2ccc(C(=O)O)cc2)c1`, the Potency entry was “inactive”.
In the case of `CC1CCN(S(=O)(=O)c2ccc3c(ccn3CCC(=O)NCc3ccc(N(C)C)cc3)c2)CC1` it was “inactive”; in that of `CCOC(=O)c1c(C)oc2nc(C)nc(N(CC(C)C)CC(C)C)c12`, “inactive”.
Regarding `COc1cccc(CC2(CO)CCN(Cc3cnc(-c4cccc(C)c4)nc3)CC2)c1`, the Potency result is “inactive”.
On to `COc1ccc(Cn2c(=O)sc3ccccc32)cc1OC`, for which the Potency result was “inactive”.
In the case of `COc1cccc(CNn2cn[nH]c2=S)c1OCc1ccccc1` it was “inactive”; in that of `COc1ccc(NC(=O)Cn2c(=O)n(CCC(C)C)c(=O)c3cccnc32)cc1Cl`, “inactive”.
As to `O=C(CCOc1ccccc1)N(Cc1cccnc1)c1nc2ccc(Cl)cc2s1`, the Potency result is “inactive”.
With `COc1ccc(CN2CCCC(CNC(=O)c3ccc(F)cc3)C2)cc1OC` (stereo not drawn), the Potency result is “inactive”.
In the case of `CC1(C)CC(=O)c2cc(C(=O)NCc3ccccc3)c(=O)[nH]c2C1` it was “inactive”; in that of `CCc1ccc(C(CNc2nc(C(F)(F)F)nc3ccccc23)N(C)C)cc1` (stereo not drawn), 20 µM (active).
In the case of `Cc1ccc2ccc3c(c2n1)NS(=O)(=O)c1ccccc1-3` it was “inactive”.
In the case of `Cc1cnc(NC(=O)c2ccccn2)s1`, the Potency is 5.01 µM (active).
On to `O=C(CSc1oc(-c2ccco2)nc1S(=O)(=O)c1ccc(Cl)cc1)c1ccccc1`, for which the Potency entry is “inactive”.
Consider `COc1ccc(CCNCc2c(-c3ccccc3)n(C)c3ccccc23)cc1`, for which the Potency was 12.6 µM (active).
Take `Cc1ccc(C)c(Cn2c(=O)n(CCC(=O)NCc3ccc4c(c3)OCO4)c(=O)c3sccc32)c1`: the Potency entry was “inactive”.
In the case of `CC(C)c1ccc2oc(-c3cc(NC(=O)c4cccs4)ccc3Cl)nc2c1` it was “inactive”; in that of `CSc1ccccc1-c1nnc(NC(=O)c2ccc3c(c2)OCCO3)o1`, “inactive”; in that of `Cc1cc(C)cc(Nc2ncnc3onc(-c4ccc(F)cc4)c23)c1`, “inactive”.
For the compound `CC1=C(C(=O)OCC2CCCCC2)C(c2c(F)cccc2Cl)CC(=O)N1` (stereo not drawn), the Potency result was “inactive”.
For the compound `Cc1cc(C)c2sc(NC(=O)c3ccc(S(=O)(=O)N4CCCC4)cc3)nc2c1`, the Potency entry is “inactive”.
In the case of `Cc1cccc(Cn2c(SCc3ccc(C(=O)N4CCC(C)CC4)cc3)nc3ccncc32)c1` it was 12.6 µM (active); in that of `CCCN(CCC)CCNC(=O)Cn1cnc2sc(C)c(S(=O)(=O)N3CCC(C)CC3)c2c1=O`, “inactive”.

Values taken from PubChem BioAssay AID588856 (National Center for Advancing Translational Sciences (NCATS), 2011).
